Compounds without any hit were thinned out: in the full panel of roughly 83,000, 20% have a hit.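 Plates (96-well) were seeded with cells, treated with compound at one concentration, and incubated for 48 hours before percent growth was determined.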 Values without a mark were called inactive. Calls of active or inactive are those of the source. How the source made its calls: active means growth percent below 10; inactive means the rest.
What was measured:
Assay in all cases: NCI-60 one-dose screen, 48 h (100 = growth as untreated, 0 = no growth, -100 = all killed)
Conditions in all cases: 10 µM unless noted
SR leukemia = tested on: SR leukemia
OVCAR-8 ovarian = tested on: OVCAR-8 ovarian
OVCAR-5 ovarian = tested on: OVCAR-5 ovarian
OVCAR-4 ovarian = tested on: OVCAR-4 ovarian
IGROV1 ovarian = tested on: IGROV1 ovarian
OVCAR-3 ovarian = tested on: OVCAR-3 ovarian
HS 578T breast = tested on: HS 578T breast
NCI/ADR-RES ovarian = tested on: NCI/ADR-RES ovarian
T-47D breast = tested on: T-47D breast
BT-549 breast = tested on: BT-549 breast
MDA-MB-435 melanoma = tested on: MDA-MB-435 melanoma
SW-620 colon = tested on: SW-620 colon
MCF7 breast = tested on: MCF7 breast
HCT-116 colon = tested on: HCT-116 colon
HCC-2998 colon = tested on: HCC-2998 colon
KM12 colon = tested on: KM12 colon
SK-OV-3 ovarian = tested on: SK-OV-3 ovarian

| SMILES | growth (SR leukemia) | growth (OVCAR-8 ovarian) | growth (OVCAR-5 ovarian) | growth (OVCAR-4 ovarian) | growth (IGROV1 ovarian) | growth (OVCAR-3 ovarian) | growth (HS 578T breast) | growth (NCI/ADR-RES ovarian) | growth (T-47D breast) | growth (BT-549 breast) | growth (MDA-MB-435 melanoma) | growth (SW-620 colon) | growth (MCF7 breast) | growth (HCT-116 colon) | growth (HCC-2998 colon) | growth (KM12 colon) | growth (SK-OV-3 ovarian) [%] |
| --- | --- | --- | --- | --- | --- | --- | --- | --- | --- | --- | --- | --- | --- | --- | --- | --- | --- |
| O=C(NCCN1CCC(O)CC1)c1cc2c(o1)C(=O)c1ccccc1C2=O | 13.4% | -48.8% (active) | -84.7% (active) | -94.1% (active) | -83.8% (active) | -75.1% (active) | -27.4% (active) | -26.3% (active) | -44.6% (active) | -94.4% (active) | -91.8% (active) | -78.3% (active) | -69.7% (active) | -81.5% (active) | -92.9% (active) | -89.3% (active) | – |
| N#C/C(=C\c1ccc(Br)cc1)n1nnc2cc(Cl)c(Cl)cc21 | 10% | 22.2% | 46.2% | 21.6% | 23.3% | 5.17% (active) | 51.3% | 7.03% (active) | 18% | 22.5% | -18.2% (active) | 19.2% | 6.51% (active) | 22.2% | 35.3% | 29.7% | – |
| O=C(CC12CC3CC(CC(C3)C1)C2)NCCOCCOCCOCCNC(=O)c1cc2c(o1)C(=O)c1ccccc1C2=O | 7.13% (active) | 12.4% | -87.9% (active) | -95.9% (active) | -10.8% (active) | -42.9% (active) | -27.2% (active) | -15% (active) | 1.06% (active) | -90.6% (active) | -96.8% (active) | -10.6% (active) | -67.2% (active) | -19.6% (active) | -73.7% (active) | 2.29% (active) | – |
| CC(C)(C)c1ccc(C(=O)Nc2sc3c(c2C(N)=O)CCC(=O)C3)cc1 | 11.1% | 8.88% (active) | 12.3% | -91.1% (active) | -21.6% (active) | -78.8% (active) | -12% (active) | -0.603% (active) | -13.7% (active) | -10.3% (active) | -45.2% (active) | -36.7% (active) | 3.05% (active) | -30.5% (active) | 17.1% | -55.6% (active) | – |
| COc1cc2cc(Oc3ccc(NC(=O)Nc4cc(C(F)(F)F)cc(C(F)(F)F)c4)cc3)c(C)nc2cc1OCCN1CCCCC1 | -29.5% (active) | -48.1% (active) | -65.9% (active) | -90.6% (active) | -78.4% (active) | -91.4% (active) | -44.1% (active) | -66.9% (active) | -39.7% (active) | 94.3% | -94.4% (active) | -84.4% (active) | -84.8% (active) | -76.8% (active) | -94.5% (active) | -78.5% (active) | – |
| COc1ccc(-c2nnc(SCC(=O)NC3=NN=C(c4ccccc4)CS3)o2)cc1 | 86.6% | 83% | 102% | 100% | 108% | 107% | 97.3% | 104% | – | 104% | 97.1% | 98.3% | 102% | 94.2% | 105% | 102% | 93.5 |
| N#C/C(=C\c1ccc2c(c1)OCO2)n1nnc2ccccc21 | 28% | 17.7% | -17.5% (active) | 34.2% | 4.33% (active) | -69% (active) | -4.27% (active) | 6.26% (active) | 26.2% | 30.3% | -69.1% (active) | 12% | 10.3% | 5.72% (active) | -9.93% (active) | -16.2% (active) | – |
| Cl.Fc1c[c-]c(-c2ccccn2)c(F)c1.[Pt].c1ccc(P(c2ccccc2)C([PH+](c2ccccc2)c2ccccc2)[PH+](c2ccccc2)c2ccccc2)cc1 | 23.3% | 16.3% | 22% | 17.2% | 19.1% | 11% | 12% | 84.2% | 27.7% | 26.6% | 12.9% | 14.7% | 4.74% (active) | 8.7% (active) | 24.6% | 11.4% | – |
| N#C/C(=C\c1ccc(Br)cc1)n1nnc2ccccc21 | 11.7% | 17.3% | 7.66% (active) | 6.76% (active) | 1.96% (active) | -31.8% (active) | 19.4% | -6.66% (active) | 24% | -1.46% (active) | -38.4% (active) | -19.9% (active) | 14.2% | -44.2% (active) | -30.8% (active) | 1.67% (active) | – |
| O=C1Nc2ccccc2/C1=N/N=C/c1c[nH]c2ccccc12 | 67% | 70.4% | 81.6% | 59.9% | 35.7% | 69.5% | 15% | 91% | 61% | 92.7% | 73.8% | 71.5% | 72.5% | 72.4% | 101% | 28.5% | – |
| O=C(/C=C/c1ccccc1)c1ccc2ccccc2c1 | 48.1% | 100% | 106% | 97% | 76.2% | – | 145% | 101% | 47.4% | – | 103% | – | 49.9% | -5.91% (active) | – | 93.2% | 103 |
| CCC(O)(C(c1ccccc1)c1ccccn1)C(c1ccccc1)c1ccccn1 (centres undefined) | 83.8% | 106% | 96.4% | 107% | 101% | 102% | 131% | 109% | 92.3% | – | 117% | 120% | 101% | 99.4% | – | 106% | 94.8 |
| N=C(N)c1ccc(-c2ccc(/C=C/c3ccccc3)s2)cc1 | 1.05% (active) | 8.3% (active) | 13.1% | -24.8% (active) | -62.6% (active) | -25.5% (active) | 57.4% | -12.5% (active) | 37.8% | 93.9% | -34.9% (active) | -67.1% (active) | -74.2% (active) | -79% (active) | -63.7% (active) | -47.1% (active) | – |
| N#C/C=C(\c1ccc([N+](=O)[O-])cc1)n1nnc2cc(Cl)c(Cl)cc21 | 13% | 15.7% | 10.1% | 0.234% (active) | -43% (active) | -48% (active) | 27.8% | -4.34% (active) | 28.5% | 33.7% | 7.64% (active) | -34.8% (active) | 1.7% (active) | -52.7% (active) | 19.9% | -81.1% (active) | – |
| O=C(O)c1ccccc1C(=O)Nc1ccc(Cl)cc1 | 80.4% | 87.7% | 103% | 110% | 102% | 110% | 132% | 104% | 87.2% | – | 85.7% | 93% | 103% | 96.3% | 92.6% | 85.8% | 109 |
| O=C1Nc2ccccc2/C1=N/N=C/c1ccsc1 | 88.6% | 102% | 115% | 90.4% | 101% | 103% | 94.4% | 110% | 87% | 112% | 105% | 97.8% | 49.5% | 103% | 108% | 102% | – |
| COc1ccc(C(=O)/C=C/C23c4ccccc4C(c4ccccc42)C2C(=O)NC(=O)C23)cc1 (centres undefined) | 75.5% | 88.3% | 91.4% | 88.5% | 98.8% | 95.9% | 77.6% | 90.1% | 86.2% | 97.1% | 101% | 110% | 89% | 83.2% | 100% | 97.3% | – |
| Cc1cc(-c2noc(C(F)(F)F)n2)ccc1N1CCN(c2cc(C(=O)N(C)C)no2)CC1 | 52.9% | 68.1% | 102% | 64.9% | 92.1% | 83.9% | 89.1% | 69.5% | 46.6% | 66.6% | 71% | 84.7% | 55.5% | 45.7% | 80.8% | 85.2% | – |

From PubChem BioAssay (NCI)
